The supplement of paper PMC8007513
Where a name gives a salt, the structure may show the parent alone. ± gives the standard error. Screen size: about 1,300 compounds; about 130 (10%) showed an effect of 50% or more. The sample as a whole holds a higher share of strong results than the screen did.

System: Trichoderma virens ATCC 9645
Assay: growth yield (OD600) with compound + IPBC relative to untreated control; higher = less growth inhibition
Details: compound concentration: 100 uM, IPBC concentration: 200 ng/ml
In short: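 Trichoderma virens ATCC 9645 spores from 7-day potato dextrose agar plates were suspended in potato dextrose broth at 15,000 spores ml^−1. Aliquots of 100 μl with library compounds at 100 μM final, with or without a co-applied biocide at 200 ng ml^−1, were grown in 96-well plates at 30 °C. OD600 was read at 40 h and 72 h on a BioTek EL800. Growth is expressed relative to the control without either agent, as means of duplicate screens.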

Structure (SMILES) | growth yield (40 h) [%] | growth yield (72 h) [%]
Cc1[nH]cnc1CN1CCc2c(c3ccccc3n2C)C1=O [Alosetron hydrochloride] + CCCCNC(=O)OCC#CI [3-iodo-2-propynyl butylcarbamate (IPBC)] | 85.5 ± 1.3 | 87.89 ± 0.21
CCCC(C)(COC(N)=O)COC(=O)NC(C)C (stereo unspecified) [Carisoprodol] + CCCCNC(=O)OCC#CI [3-iodo-2-propynyl butylcarbamate (IPBC)] | 84.8 ± 5.1 | 92.7 ± 5.5
C[C@]12C=CC(=O)C=C1CC[C@@H]1[C@@H]2[C@@H](O)C[C@@]2(C)[C@H]1CC[C@]2(O)C(=O)CO [Prednisolone] + CCCCNC(=O)OCC#CI [3-iodo-2-propynyl butylcarbamate (IPBC)] | 82.8 ± 2.1 | 92.5 ± 0.42
CC(C)(C)NC[C@@H](O)COc1cccc2c1CCCC2=O [(+) -Levobunolol hydrochloride] + CCCCNC(=O)OCC#CI [3-iodo-2-propynyl butylcarbamate (IPBC)] | 97.8 ± 16 | 99.1 ± 12
COc1ccc(OC)c(C(O)CNC(=O)CN)c1 (stereo unspecified) [Midodrine hydrochloride] + CCCCNC(=O)OCC#CI [3-iodo-2-propynyl butylcarbamate (IPBC)] | 96.1 ± 4.3 | 104 ± 2.1
COc1ccc(CN(CCN(C)C)c2ccccn2)cc1 [Pyrilamine maleate] + CCCCNC(=O)OCC#CI [3-iodo-2-propynyl butylcarbamate (IPBC)] | 82.8 ± 4.6 | 92.4 ± 4.9
COc1cc(NC(C)CCCN)c2ncccc2c1 (stereo unspecified) [Primaquine diphosphate] + CCCCNC(=O)OCC#CI [3-iodo-2-propynyl butylcarbamate (IPBC)] | 73.7 ± 11 | 117.7 ± 1.1
CC[C@@H]([C@H](C)O)n1ncn(-c2ccc(N3CCN(c4ccc(OC[C@@H]5CO[C@@](Cn6cncn6)(c6ccc(F)cc6F)C5)cc4)CC3)cc2)c1=O [Posaconazole] + CCCCNC(=O)OCC#CI [3-iodo-2-propynyl butylcarbamate (IPBC)] | 3.97 ± 1.4 | 3.78 ± 1.7
CC(=O)N1CCN(c2ccc(OCC3COC(Cn4ccnc4)(c4ccc(Cl)cc4Cl)O3)cc2)CC1 (stereo unspecified) [Ketoconazole] + CCCCNC(=O)OCC#CI [3-iodo-2-propynyl butylcarbamate (IPBC)] | 3.34 ± 0.48 | 2.52 ± 0.42
CCCCOc1ccc(OCCCN2CCOCC2)cc1 [Pramoxine hydrochloride] + CCCCNC(=O)OCC#CI [3-iodo-2-propynyl butylcarbamate (IPBC)] | 80.1 ± 2.2 | 94 ± 3.1
C[C@]1(Cn2ccnn2)[C@H](C(=O)O)N2C(=O)C[C@H]2S1(=O)=O [Tazobactam] + CCCCNC(=O)OCC#CI [3-iodo-2-propynyl butylcarbamate (IPBC)] | 84.5 ± 0.95 | 87.15 ± 0.32
CCN(CC)CCNc1ccc(CO)c2sc3ccccc3c(=O)c12 [Hycanthone] + CCCCNC(=O)OCC#CI [3-iodo-2-propynyl butylcarbamate (IPBC)] | 124 ± 2.7 | 120 ± 0.63
CN(CCCCCCCCCCN(C)C(=O)Oc1cccc([N+](C)(C)C)c1)C(=O)Oc1cccc([N+](C)(C)C)c1 [Demecarium bromide] + CCCCNC(=O)OCC#CI [3-iodo-2-propynyl butylcarbamate (IPBC)] | 3.97 ± 0.16 | 2.73
CN(C)C(=O)Oc1cccc([N+](C)(C)C)c1 [Neostigmine bromide] + CCCCNC(=O)OCC#CI [3-iodo-2-propynyl butylcarbamate (IPBC)] | 83.4 ± 1.1 | 92.19 ± 0.52
COc1cc2ncnc(Nc3ccc(F)c(Cl)c3)c2cc1OCCCN1CCOCC1 [Gefitinib] + CCCCNC(=O)OCC#CI [3-iodo-2-propynyl butylcarbamate (IPBC)] | 16.4 ± 5.2 | 10.5 ± 0.63
C[C@]12Cc3c[nH]nc3C[C@@H]1CC[C@@H]1[C@@H]2CC[C@@]2(C)[C@H]1CC[C@]2(C)O [Stanozolol] + CCCCNC(=O)OCC#CI [3-iodo-2-propynyl butylcarbamate (IPBC)] | 91.02 ± 0.16 | 95.9
Cc1cc(N)c2ccccc2[n+]1CCCCCCCCCC[n+]1c(C)cc(N)c2ccccc21 [Dequalinium dichloride] + CCCCNC(=O)OCC#CI [3-iodo-2-propynyl butylcarbamate (IPBC)] | 3.81 | 2.94
NC(Cc1cc(I)c(Oc2cc(I)c(O)c(I)c2)c(I)c1)C(=O)O (stereo unspecified) [Thyroxine (L)] + CCCCNC(=O)OCC#CI [3-iodo-2-propynyl butylcarbamate (IPBC)] | 100 ± 11 | 98.8 ± 9
N[C@@H](Cc1cc(I)c(Oc2ccc(O)c(I)c2)c(I)c1)C(=O)O [Liothyronine] + CCCCNC(=O)OCC#CI [3-iodo-2-propynyl butylcarbamate (IPBC)] | 93.1 ± 10 | 98.1 ± 6.4

Structure (SMILES) | growth yield (40 h) [%] | growth yield (72 h) [%]
O=C(O)Cc1cc(I)c(Oc2ccc(O)c(I)c2)c(I)c1 [Tiratricol, 3,3',5-triiodothyroacetic acid] + CCCCNC(=O)OCC#CI [3-iodo-2-propynyl butylcarbamate (IPBC)] | 44 ± 1.8 | 73.41 ± 0.63
CCCN1CCCC[C@H]1C(=O)Nc1c(C)cccc1C [Ropivacaine hydrochloride] + CCCCNC(=O)OCC#CI [3-iodo-2-propynyl butylcarbamate (IPBC)] | 88.5 ± 1.4 | 91.98 ± 0.1
CCCCCCCCCCCCCCCC[N+](C)(C)CCN(Cc1ccc(OC)cc1)c1ncccn1 [Thonzonium bromide] + CCCCNC(=O)OCC#CI [3-iodo-2-propynyl butylcarbamate (IPBC)] | 3.34 ± 0.16 | 2.62 ± 0.1
NS(=O)(=O)c1cc2c(cc1C(F)(F)F)NCNS2(=O)=O [Hydroflumethiazide] + CCCCNC(=O)OCC#CI [3-iodo-2-propynyl butylcarbamate (IPBC)] | 89.1 ± 1.1 | 92.4 ± 0.73
CCC(C)n1ncn(-c2ccc(N3CCN(c4ccc(OCC5COC(Cn6cncn6)(c6ccc(Cl)cc6Cl)O5)cc4)CC3)cc2)c1=O (stereo unspecified) [Itraconazole] + CCCCNC(=O)OCC#CI [3-iodo-2-propynyl butylcarbamate (IPBC)] | 14.3 ± 1.9 | 11.3 ± 1.7
CCN(C)C(=O)Oc1cccc([C@H](C)N(C)C)c1 [Rivastigmine] + CCCCNC(=O)OCC#CI [3-iodo-2-propynyl butylcarbamate (IPBC)] | 97.1 ± 4 | 95.1 ± 3.7
C#Cc1cccc(Nc2ncnc3cc(OCCOC)c(OCCOC)cc23)c1 [Erlotinib] + CCCCNC(=O)OCC#CI [3-iodo-2-propynyl butylcarbamate (IPBC)] | 98.2 ± 11 | 99.3 ± 3
COC(c1ccccc1)(c1ccccc1)[C@H](Oc1nc(C)cc(C)n1)C(=O)O [Ambrisentan] + CCCCNC(=O)OCC#CI [3-iodo-2-propynyl butylcarbamate (IPBC)] | 89.3 ± 5.7 | 93.9 ± 3.9
COc1ncnc(NS(=O)(=O)c2ccc(N)cc2)c1OC [Sulfadoxine] + CCCCNC(=O)OCC#CI [3-iodo-2-propynyl butylcarbamate (IPBC)] | 72.6 ± 2.4 | 84.7 ± 2.7
CO[C@@]1(NC(=O)C2SC(=C(C(N)=O)C(=O)O)S2)C(=O)N2C(C(=O)O)=C(CSc3nnnn3C)CS[C@@H]21 (stereo partly specified) [Cefotetan] + CCCCNC(=O)OCC#CI [3-iodo-2-propynyl butylcarbamate (IPBC)] | 94.8 ± 2.4 | 96.5 ± 1.9
CC(C)c1cccc(C(C)C)c1O [Propofol] + CCCCNC(=O)OCC#CI [3-iodo-2-propynyl butylcarbamate (IPBC)] | 101 ± 2.9 | 98.4 ± 1.3
C=C1c2cccc(O)c2C(=O)C2=C(O)[C@]3(O)C(=O)C(C(N)=O)=C(O)[C@@H](N(C)C)[C@@H]3[C@@H](O)[C@H]12 [Methacycline hydrochloride] + CCCCNC(=O)OCC#CI [3-iodo-2-propynyl butylcarbamate (IPBC)] | 94.2 ± 1.8 | 93.7 ± 0.94
C[N+]1([O-])[C@@H]2C[C@@H](OC(=O)[C@H](CO)c3ccccc3)C[C@H]1[C@@H]1O[C@@H]12 (stereo partly specified) [Scopolamin-N-oxide hydrobromide] + CCCCNC(=O)OCC#CI [3-iodo-2-propynyl butylcarbamate (IPBC)] | 103 ± 2.2 | 102 ± 1.1
CC(CCc1ccccc1)NCC(O)c1ccc(O)c(C(N)=O)c1 (stereo unspecified) [Labetalol hydrochloride] + CCCCNC(=O)OCC#CI [3-iodo-2-propynyl butylcarbamate (IPBC)] | 73.38 ± 0.32 | 87.15 ± 0.1
C[C@]12C[C@H](O)[C@H]3[C@@H](CCC4=CC(=O)CC[C@@]43C)[C@@H]1CC[C@@H]2C(=O)CO [Corticosterone] + CCCCNC(=O)OCC#CI [3-iodo-2-propynyl butylcarbamate (IPBC)] | 94.2 ± 7.8 | 96.6 ± 5.6
CN(C)CCN(Cc1ccc(Cl)cc1)c1ccccn1 [Chloropyramine hydrochloride] + CCCCNC(=O)OCC#CI [3-iodo-2-propynyl butylcarbamate (IPBC)] | 76.1 ± 1.1 | 92.3 ± 2.3
NC(=O)N1c2ccccc2CC(=O)c2ccccc21 [Oxcarbazepine] + CCCCNC(=O)OCC#CI [3-iodo-2-propynyl butylcarbamate (IPBC)] | 83.4 ± 2.4 | 92.9 ± 1.9
Oc1ncnc2[nH]ncc12 [Allopurinol] + CCCCNC(=O)OCC#CI [3-iodo-2-propynyl butylcarbamate (IPBC)] | 93.4 ± 4.8 | 94.28 ± 0.32
CC(C)N1CCN(c2ccc(OCC3COC(Cn4cncn4)(c4ccc(Cl)cc4Cl)O3)cc2)CC1 (stereo unspecified) [Terconazole] + CCCCNC(=O)OCC#CI [3-iodo-2-propynyl butylcarbamate (IPBC)] | 69.9 ± 2.5 | 87 ± 1.3
